# High-throughput results (PubChem BioAssay)
# Sampled rows, rich in hits. Any-hit rate of the full collection: about 5.7%.
# ATXN2 expr inh: Primary qHTS for Inhibitors of ATXN expression; Potency, µM (top dose mostly 57 µM), usual class: inhibitors; actives 0.72% (n = 360,000); HEK-293 ATXN2-luciferase reporter, luminescence, 24 h; also: nearly all actives have a fitted effect of over 55% in size
#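 ATXN2-luciferase reporter cells (luciferase flanked by upstream and downstream ATXN2 gene portions) were treated 24 h at 37 °C with compounds at up to 57 uM. SteadyGlo luminescence gave expression; GF-AFC fluorescence gave viability.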
# IL1B secr inh: qHTS for Inhibitors of Inflammasome Signaling: IL-1-beta AlphaLISA Primary Screen; THP-1 LPS/ATP IL-1B secretion, AlphaLISA, 16 h; stronger effect = lower value; activity change, % at 57.5 µM; actives 4.7% (n = 360,000); AID 743279, 2014; in the data active = activity change below about -50%; inconclusive = mostly about -30% to -49%
#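 Secreted IL-1B measured by AlphaLISA bead assay after 16 h compound exposure of THP-1 cells; compounds (final up to 57.5 uM) added 1 h before LPS (250 ng/mL) and ATP (1.25 mM) stimulation; lower signal means less secretion.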
# ATXN viability: Viability Counterscreen for Primary qHTS for Inhibitors of ATXN expression. S2 cells (HEK-293 line with an ATXN2-luciferase reporter) viability, CellTiter-Fluor protease fluorescence, 24 h. Potency, µM (doses to about 56.7 µM), actives largely listed as cytotoxic. actives 0.49% (n = 400,000). AID 651635, 2014; also: nearly all actives have a fitted effect of over 40% in size
# TGFb SMAD3 inh: qHTS for Inhibitors of TGF-b | HepG2 CAGA-GFP TGF-b/SMAD3 reporter, GFP fluorescence, 18 h; TGF-beta stimulated, 500 pg/mL final | AID 588855, 2011 | Potency, µM (highest dose often 46.1 µM), most hits filed as inhibitors | actives 1.2% (n = 410,000); also: nearly all actives have a fitted effect of over 65% in size
#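 TGF-beta reporter screen: HEPG2 CAGA-GFP, 1% FBS, 500 pg/mL TGF-beta final, 18 h; per-cell GFP summed per well; curves fitted and categorized by class.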
# HepG2 tox: qHTS for Inhibitors of TGF-b: Cytotox Counterscreen | HepG2 CAGA-GFP viability, ATP luminescence, 18 h | Potency, µM (top dose mostly 46.1 µM), hits mostly cytotoxic | actives 0.76% (n = 410,000) | AID 588856, 2011
#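 HepG2 CAGA-GFP cells (1000/well, DMEM with 1% FBS) received compound, then TGF-beta at 500 pg/mL final, and were incubated 18 hours at 37 degrees C. Viability was read by CellTiter-Glo luminescence. Media-only wells were set as complete cell-killing and DMSO as no toxicity.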
# A number is an active result; n = inactive; u = inconclusive; x = not tested or not shown; [ ] = another dose, or the depositor's remark. Unless noted, calls follow the shape of the dose curve; as a rule, active = well fitted curve in the direction sought with a large enough effect; inconclusive = small, poorly fitted or top-dose-only effect, or another doubt; inactive = no such curve, though single readings can be large; an effect the other way counts as inactive or inconclusive.
SMILES,ATXN2 expr inh,IL1B secr inh,ATXN viability,TGFb SMAD3 inh,HepG2 tox
CC(C)N1CCC(N2CCN(Cc3ccc(-c4ccc(Cl)cc4)o3)CC2CCO)CC1 (stereo unspecified),n,-69,n,n,n
Cc1nc2c(C(=O)NCCc3ccccc3)cnn2c(C)c1Cc1c(F)cccc1Cl,n,x,n,n,n
CC(CCc1ccc(O)cc1)NCCC(c1ccccc1)c1ccccc1 (stereo unspecified),u,n,u,u,n
CC1CC(=O)NN=C1c1ccc(NCC(C)(C)NCC(O)COc2cc(Cl)ccc2C#N)cc1 (stereo unspecified),n,x,n,x,x
COC1C(CO)OC(n2c3c(Cl)cccc3c3c4c(c5c6cccc(Cl)c6[nH]c5c32)C(=O)NC4=O)C(O)C1O (stereo unspecified),u,-63,u,u,n
C=CCNC(=S)Nc1sc2c(c1C(N)=O)CCCC2,n,n,n,n,11µM
c1ccc(N2CCN(c3ncnc4[nH]ncc34)CC2)cc1,x,x,x,n,n
COC(=O)N1C(=O)[C@@](c2ccccc2)(C(C)C)N1C(=O)OC,n,u,u,u,n
Cc1ccc(C(C(=O)NC2CCCCC2)N(Cc2ccco2)C(=O)Cc2c[nH]c3ccccc23)o1 (stereo unspecified),n,-76.9,u,u,n
NC(=O)C1(N2CCCCC2)CCN(CC(=O)Nc2ccccc2Sc2ccccc2)CC1,n,-79,u,u,n
COc1ccc2c(c1)CCCC(Br)C2=O (stereo unspecified),n,-67,n,u,n
Cc1ccc(C(=O)Nc2cccc(C(=O)O)c2)cc1S(=O)(=O)N1CCCCC1,12.6µM,n,n,n,n
COc1ccc(-c2coc3c(C(=O)NCCN(C)C)cccc23)c(C)c1,n,n,n,n,n
CCCCN(C(=O)CSc1nnc(-c2ccc(OC)cc2)n1CC)c1c(N)n(Cc2ccccc2)c(=O)[nH]c1=O,n[11.3 µM],-60,n,n,n
COc1ccc(N2CCN(c3nc4cc(C)ccc4cc3C=O)CC2)cc1,n,-64,n,n,n
CNCCC1Sc2ccccc2Oc2ccccc21 (stereo unspecified),u,n,n,n,n
OC(c1ccc2c(c1)CN(Cc1c[nH]c3ccccc13)CCO2)c1ccccn1 (stereo unspecified),x,x,n,x,x
COC(=O)c1ccccc1Sc1ncnc2onc(C)c12,n,-103,u,u,n
CCc1ccc(N/C(SC)=C(/C#N)C(N)=O)cc1,n,n,n,n,n
CC(=O)N1CCN(CCS(=O)(=O)c2cc(Cl)ccc2Cl)CC1,n,-65,u,n,n
COc1ccc(C(=O)/C=C/c2ccc(OC)c(O)c2)c(F)c1,n,-104,u,u,n
c1ccc(Nc2cc(Nc3ccccc3)[nH]n2)cc1,n,n,u,15.8µM,10µM
Cc1ccc(O)c(NC(=O)c2cc(-c3cccs3)on2)c1,n,-67,n,n,n
CCOC(=O)C1(C)CCN1C(=O)c1cc(-c2ccc(Cl)cc2)oc1C (stereo unspecified),n,-103.3,u,n,n
CC(C)(C)c1ccc(C(=O)NC2(C(F)(F)F)NC(=O)N(CCc3ccccc3)C2=O)cc1 (stereo unspecified),u,x,u,10µM,20µM
SMILES,ATXN2 expr inh,IL1B secr inh,ATXN viability,TGFb SMAD3 inh,HepG2 tox
C[C@H]1C[C@H]2[C@@H]3CCC4=CC(=O)C=C[C@]4(C)[C@H]3C(=O)C[C@]2(C)[C@@]1(O)C(=O)CO,n,x,n,x,x
CC(=O)Oc1c(Cl)cc(Cl)cc1/C=C/c1ccc2ccccc2n1,n,-66,x,n,n
CCN1C(=O)C2(c3ccccc31)c1c(oc3ccc(F)cc3c1=O)C(=O)N2CCCOC (stereo unspecified),n,x,n,n,n
CSc1ccc(C2c3c(-c4ccccc4O)n[nH]c3C(=O)N2Cc2ccncc2)cc1 (stereo unspecified),n,x,x,u,n
O=C(Cn1c(-c2cccs2)cc2ccccc21)NCCCN1CCN(c2cccc(Cl)c2)CC1,u,x,u,13µM,n
CCC(C)(C)NC(=O)C1CCN(S(=O)(=O)c2c(C)noc2/C=C/c2ccc(C)cc2)CC1,n,x,n,n,n
Nc1ncnc(Nc2ccc(F)cc2)n1,n,n,u,n,n
CN1CCN(C(=O)CCCN2C(=O)/C(=C/c3cccc(Br)c3)SC2=S)CC1,u,-100,11µM,u,n
COc1cc(/C=N\Nc2nc3ccccc3[nH]2)cc(OC)c1OC,n,n,n,u,n
COc1ccc(NCc2cc3ccc(OC)cc3n(CC(=O)Nc3cccc(OC)c3)c2=O)cc1,n,x,n,n,n
O=C(Cn1c(-c2cccs2)cc2cc(F)ccc21)NCCc1ccc(Cl)cc1,n,x,n,n,n
Cc1ccc2occ(CC(=O)Nc3c(C(=O)Nc4ccc(Cl)cc4)oc4ccccc34)c2c1,n,x,n,n,n
CC1CN(CCS(=O)(=O)c2cc(Cl)ccc2Cl)CC(C)O1 (stereo unspecified),n,-103,n,n,n
COc1ccc(Sc2ccccc2CN(C)C)cc1OC,n,n,n,n,n
O=C(C[N+]1(CC#Cc2ccccc2)CCCCC1)c1ccc(Cl)cc1,x,-57,n,n,n
N#C/C(=C\c1cccnc1)C(=O)Nc1ccccc1[N+](=O)[O-],n,n,n,n,n
COc1ccc(-c2noc(CSc3nc(N)cc(=O)[nH]3)n2)cc1OC,x,x,x,n,n
CC1CCc2sc(C(=O)Nc3ccc(C(N)=O)cc3)cc2C1 (stereo unspecified),n,-70,n,n,n
C=C1CCC[C@]2(C)C[C@H]3OC(=O)C(CN[C@@H](C)c4ccccc4)[C@H]3CC12 (stereo partly specified),n,-87,u,n,n
OCCCCCN=c1cc(-c2ccccc2)oc2ccc(Cl)cc12,u,-103,u,u,n
CCc1ccc2oc(C(=O)N3CCN(c4ccc(OC)cc4)CC3)cc(=O)c2c1,n,-84,n,n,n
COC(=O)C1=C(C)N(Cc2ccccc2)C(=NCCc2c[nH]c3ccccc23)N[C@H]1c1ccccc1,u,u,u,u,10µM
O=C(Cn1nc(-c2ccc(Cl)cc2)c2ccccc2c1=O)Nc1cccc(Br)c1,n,x,n,n,n
Cc1nc2ccccc2nc1CN1CCOc2ccc(C(C)(O)COc3ccccc3)cc2C1 (stereo unspecified),x,x,n,x,x
